# NS1 function inh: influenza NS1 inhibition. Potency, µM (doses to about 46.1 µM), for the others: at the top dose activity, positive = more growth. 270,000 compounds, 0.4% hits. AID 2326; calls by dose curve; note: actives are rising curves; nearly all actives have a fitted effect of over 50% in size
#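 Read-out: OD600 growth recovery of NS1-expressing budding yeast. Cells grown overnight at 30C in -URA glucose medium, washed, resuspended and diluted 1:100 in 2% galactose assay medium, pH 6.0. Same strain lacking NS1 served as positive control.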
# SARS PLpro yeast: inhibitors of SARS-CoV papain-like protease in yeast | S. cerevisiae expressing SARS-CoV PLpro, growth rescue | AID 485353 | 330,000 compounds, 0.19% hits | Potency, µM (titrated, usually from 32.9 µM), without a hit: at the top dose activity, positive = growth rescue, usual class: activators; calls by dose curve; note: 0% is about no effect; nearly all actives have a fitted effect of over 55% in size
# Tb PYK inh: blocks Trypanosoma brucei pyruvate kinase. Q57TT1. Potency, µM (titrated, usually from 76.8 µM), for the others: at the highest dose activity, negative = inhibition, hits mostly inhibitors. 410,000 compounds, 0.12% hits. TbPYK enzyme, Kinase-Glo Plus ATP luminescence, 45 min; note: % is set by controls: 0 for no effect and ±100 for the full control effect; nearly all actives have a fitted effect of over 50% in size
#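 Assay buffer: 50 mM TEA pH 7.2, 100 mM KCl, 10 mM MgCl2, 0.05% BSA, 0.01% Tween-20. Pyruvate kinase from T. brucei plus substrate met compound, then ADP (130 uM final). Luminescence was read post 45 min RT.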
# LmPK inh: blocks Leishmania mexicana pyruvate kinase activity. Q27686. purified LmPK, Kinase-Glo ATP luminescence, 1 h. Potency, µM (highest dose often 57.5 µM), without a hit: top-dose activity change, negative = inhibition, usual class: inhibitors. 290,000 compounds, 0.37% hits. AID 1721; note: % is set by controls: 0 for no effect and ±100 for the full control effect
# Target sequence (Q27686 whole entry, looked up): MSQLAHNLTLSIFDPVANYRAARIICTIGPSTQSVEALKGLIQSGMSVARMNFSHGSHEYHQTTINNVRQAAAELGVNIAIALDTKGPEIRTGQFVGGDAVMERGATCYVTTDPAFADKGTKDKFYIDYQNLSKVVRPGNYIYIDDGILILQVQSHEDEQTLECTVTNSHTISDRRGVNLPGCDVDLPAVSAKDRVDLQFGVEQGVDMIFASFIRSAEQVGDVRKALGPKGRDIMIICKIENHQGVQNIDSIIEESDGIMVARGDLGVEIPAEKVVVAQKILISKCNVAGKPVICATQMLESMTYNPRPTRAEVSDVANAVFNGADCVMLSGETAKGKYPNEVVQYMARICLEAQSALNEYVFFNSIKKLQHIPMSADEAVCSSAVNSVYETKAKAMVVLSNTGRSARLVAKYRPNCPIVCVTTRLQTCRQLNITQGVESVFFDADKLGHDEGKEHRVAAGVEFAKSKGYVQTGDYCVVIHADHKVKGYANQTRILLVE
#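 Purified LmPK (0.1 nM) with 0.5 mM PEP and 0.1 mM ADP in imidazole buffer pH 7.2 with MgCl2/KCl, 1 h at room temperature. ATP formed was read by luciferase luminescence and normalized to no-enzyme and uninhibited controls.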
# Sm TGR block: blocks Schistosoma mansoni thioredoxin glutathione reductase | Q962Y6 | purified TGR, DTNB reduction, TNB absorbance 405 nm | Potency, µM (series often up to 114 µM), without a hit: top-dose activity change, negative = inhibition, hits mostly inhibitors | 360,000 compounds, 3% hits; note: % is set by controls: 0 for no effect and ±100 for the full control effect; nearly all actives have a fitted effect of over 60% in size
#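 Kinetic colorimetric format: TGR-catalysed, NADPH-driven DTNB reduction monitored via TNB absorbance. Enzyme dispensed at 20 nM; compound exposure 15 min at room temperature before reaction start.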
# RE007 growth inh: less growth of the S. pombe RE007 Vpr strain; S. pombe RE007 Vpr strain, BacTiter-Glo ATP luminescence, 24 h; Potency, µM (series often up to 92.2 µM), without a hit: at the highest dose activity change, negative = less growth, actives largely listed as inhibitors; 360,000 compounds, 0.21% hits; AID 651644; active = well fitted falling curve with a large enough effect; inconclusive = small, poorly fitted or top-dose-only effect; inactive = no such curve, though single readings can be large or run the other way; note: % is set by controls: 0 for no effect and ±100 for the full control effect; nearly all actives have a fitted effect of over 50% in size
#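 Fission yeast RE007 carrying one integrated HIV-1 vpr copy, seeded at OD 0.01 in PMG+AL medium with 23 nL pinned compound. Grown 24 h at 30 degrees; viability read by BacTiter-Glo luminescence after 5 min.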
# * hit, by the source's call; ? = inconclusive; · = no result shown; [ ] = another dose, or the depositor's remark. Rows were chosen to be rich in hits. Some 3.3% of all compounds tested hit in one or more screens of this group. Unless noted, calls come from the whole dose curve; as a rule, active = well fitted curve in the direction sought with a large enough effect; inconclusive = small, poorly fitted or top-dose-only effect, or another doubt; inactive = no such curve, though single readings can be large; an effect the other way counts as inactive or inconclusive. Potency is the fitted concentration of half-maximal effect.
SMILES,NS1 function inh,SARS PLpro yeast,Tb PYK inh,LmPK inh,Sm TGR block,RE007 growth inh
COc1ccccc1/C=C\C=N\n1c(-c2ccc(Cl)cc2Cl)n[nH]c1=S,13%,13%,-16%,-3%,-2%,11%
O=C(c1ccco1)N(CCC(c1ccccc1)c1ccco1)Cc1ccccc1 (configuration not stated),4%,-6%,-9%,2%,50µM*,13%
CC1CCCN(Cc2c(O)ccc3c2O/C(=C\c2ccco2)C3=O)C1 (configuration not stated),-4%,11%,-12%,6%,25µM*,-8%
COc1ccccc1OCC(=O)Sc1ccc(C)cc1,-85%,-6%,?,1%,7.1µM*,?
O=C(O)CCc1ccc(-c2ccc(Cl)cc2)n1-c1cccc(C(F)(F)F)c1,·,·,-17%,·,25µM*,·
COc1ccc(-c2nc3ccccc3[nH]2)cc1,-158%,-29%,?,13µM*,-6%,?
CCOC(=O)c1cc(S(=O)(=O)Nc2ccccc2)[nH]n1,·,·,-5%,·,10%,·
CCS(=O)(=O)c1ncc(N(Cc2ccco2)Cc2sccc2C)c(C(=O)Nc2cc(C)ccc2C)n1,·,·,2%,·,-3%,·
Cc1ccc(N2C(=O)C(Cl)=C(Nc3c(C)n(C)n(-c4ccccc4)c3=O)C2=O)cc1,-42%,-2%,-11%,1%,8.9µM*,-7%
O.O=C([O-])CC([S-])C(=O)[O-].[Au+].[Na+].[Na+] (configuration not stated),·,·,-8%,·,·,·
Cc1ccc(Cl)cc1N1CCN(C(=O)c2ccc3c(Cl)c4c(nc3c2)CCCC4)CC1,·,·,-11%,·,-3%,·
COc1cccc(Nc2nc(-c3ccccc3)c3cc(C)ccc3n2)c1,·,·,4%,·,14%,·
Cc1cc(C)c2c(=O)n(CC(=O)NC3CCCC3)sc2n1,3%,-4%,10µM*,-5%,?,-13%
Cc1csc(NC(=O)c2ccc(C(=O)Nc3nc(C)cs3)cc2)n1,3%,-1%,·,-25%,-3%,·
Cc1cccc(N2CCN(C(=O)Cn3c(=O)c4cccn4c4ccc(F)cc43)CC2C)c1 (configuration not stated),·,·,0%,·,?,·
C=CCN1c2ccccc2[C@]23C[C@@H](C(=O)OC)N(S(=O)(=O)c4ccc5c(c4)OCCN5C)C2=NC(C(=O)OC)=C(C(=O)OC)[C@H]13,·,·,·,-1%[11.5 µM],·,·
O=C(CCc1cn(Cc2ccccc2F)c2ccccc12)NCc1ccc(Cl)cc1,·,·,3%,·,41%,·
COCCCNC(=O)c1ccc(Cn2c(=O)c3ccccc3n(CC(N)=O)c2=O)cc1,·,·,-8%,·,-2%,·
Cc1cccc(-c2n[nH]c(=S)n2/N=C/C=C/c2ccco2)c1,4%,0%,?,-17%,11µM*,12%
COc1ccc(C)cc1NC(=O)c1cc2c(=O)n(Cc3cccnc3)ccc2nc1C,·,·,-3%,·,-2%,·
Cc1cc(C)nc(SC2=CS(=O)(=O)c3ccccc32)n1,-5%,7%,1%,4%,-23%,14%
Cc1ccnc(SCC(=O)N2CCc3ccccc3C2)n1,-2%,-1%,-4%,5%,32µM*,-1%
Cc1ccc(-n2c(-c3ccco3)n[nH]c2=S)cc1,0%,0%,6.3µM*,?,7%,7%
Cc1ccc(S(=O)(=O)c2nc(-c3ccccc3)oc2N2CCCC2)cc1,·,3%,22%,·,2µM*,23%
CCCS(=O)(=O)O,2%,·,·,·,·,·
SMILES,NS1 function inh,SARS PLpro yeast,Tb PYK inh,LmPK inh,Sm TGR block,RE007 growth inh
Nc1c(C(=O)NCC2CCCO2)sc2nc3c(c(-c4ccco4)c12)CC/C3=C\c1ccco1 (configuration not stated),?,20%,-6%,-5%,18µM*,-2%
CC(C)c1ccc(NC(=O)C2CCCN(S(=O)(=O)c3cccc4nsnc34)C2)cc1 (configuration not stated),·,·,-1%,·,18%,·
O=C(COC(=O)CCc1c[nH]c(=O)[nH]1)Nc1ccccc1,?,3%,6%,-6%,40µM*,-4%
CCC(C)N1C(=O)/C(=C\c2cnc(N(C)C)nc2)C(=O)NC1=S (configuration not stated),9%,1%,?,1%,10µM*,-13%
c1ccc(C(c2cccc3c2ccc2ccccc23)[C@H](c2ccccc2)c2cccc3c2ccc2ccccc23)cc1 (some centres not stated),8%,·,·,·,·,·
O=C(CSC1=Nc2ccccc2C2=NC(Cc3ccccc3)C(=O)N12)Nc1ccccc1F (configuration not stated),·,·,5%,·,3%,·
Cc1ccccc1C(=O)OCc1cc(=O)n2nc(C3CC3)sc2n1,·,·,1%,·,5%,·
Cc1cc(=O)c(C(=O)N[C@@H](C(=O)N[C@@H]2C(=O)N3C(C(=O)O)=C(CSc4nnnn4C)CS[C@H]23)c2ccc(O)cc2)c[nH]1,·,·,-12%,·,·,·
CC[n+]1ccc2cc(OC)c(OC)cc2c1Cc1ccc(OC)c(OC)c1,0%,3%,?,23%,?,-4%
CSc1nc(C)cc(Nc2c(C)cc(C)cc2C)n1,·,·,2%,·,-2%,·
COc1ccc(C(C)(O)c2nc(-c3cccc(C(F)(F)F)c3)cs2)cc1 (configuration not stated),·,·,-15%,·,·,35µM*
Fc1ccc(-c2nc3nc4ccccc4nc3n2Cc2ccco2)cc1,-28%,-7%,-7%,2%,20µM*,4%
COc1ccc(Cl)cc1NC(=O)Cn1cc(C(=O)c2ccncc2)c(=O)c2cc(C)ccc21,·,·,-6%,·,0%,·
Cc1oc(-c2ccc(Cl)cc2)nc1CS(=O)CC(=O)NC1CCCC1 (configuration not stated),?,·,2%,-1%,8.9µM*,-13%
Cc1nc2ccc(NC(=O)c3cc([N+](=O)[O-])cc([N+](=O)[O-])c3Cl)cc2s1,·,-106%,-9%,0%,0.5µM*,·

# Screens as filed in PubChem.
